# Data published in the supplement of paper PMC10981050.
# Where “and” joins values, the source holds several entries; their conditions need not be identical. Identical values can stand only once. Counter-ions that a name gives are not always drawn.
# Columns and labels:
# Assay in all cases: cell viability relative to vehicle control; higher = less cytotoxic
# Details in all cases: 10 µM
# K562 = system: K562
# Summary of the method: (§1)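 Screening covered the Selleck bioactive, kinase and epigenetic probe libraries, less identity-inconsistent compounds, on CRISPR-edited mutant clones and isogenic wild-type clones of four leukaemia lines. Cells, at 2000 per well in 50 µL medium, received a single 10 µM acoustically dispensed dose. After 48 h the supernatant was removed and CellTiter-Glo luminescence was read. Viability was analysed in Genedata Screener as percent of the on-plate vehicle control.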
# MARIMO = system: MARIMO
# Summary of the method: as §1
# MOLM14 = system: MOLM14
# Summary of the method: as §1
# OCI-AML2 = system: OCI-AML2
# Summary of the method: as §1
Compound,cell viability (K562; SRSF2 genotype: SRSF2 P95H/wt),cell viability (K562; SRSF2 genotype: SRSF2 wt/wt) [%],cell viability (MARIMO; SRSF2 genotype: SRSF2 P95H/wt) [%],cell viability (MARIMO; SRSF2 genotype: SRSF2 wt/wt) [%],cell viability (MOLM14; SRSF2 genotype: SRSF2 P95H/wt) [%],cell viability (MOLM14; SRSF2 genotype: SRSF2 wt/wt) [%],cell viability (OCI-AML2; SRSF2 genotype: P95H/wt) [%],cell viability (OCI-AML2; SRSF2 genotype: wt/wt) [%]
CCc1cnn2c(NCc3ccc[n+]([O-])c3)cc(N3CCCC[C@H]3CCO)nc12,8.67% and 18.9%,13.1,10.8,4.43,2.65,0.52,5.12,17.9
CN(C)c1ccc2nc3c(C(=O)O)cc(=O)c(O)c-3oc2c1 [Gallocyanine],84.7% and 76.8%,77.7,82.6,87.4,85.3,86.2,84,78.8
COC(=O)C1=C(C)NC(C)=C(C(=O)OC)C1c1ccccc1[N+](=O)[O-] [Nifedipine (Adalat)],76.5% and 90.2%,80.8,57.5,51.7,49.3,49.5,29.4,48.4
Clc1cccc(Cl)c1NC1=NCCN1 [Clonidine hydrochloride (Catapres)],98.5% and 103%,105,110,113,89.2,103,115,101
O=C(N/N=C/c1cc(O)c(O)cc1O)c1cc2ccccc2cc1O [Dyngo-4a],78.9% and 81.5%,78,67.3,89.5,64.9,72,85.1,79.3
CN[C@H]1CN(c2ccc3c(=O)c(C(=O)O)cn(-c4nccs4)c3n2)C[C@@H]1OC [Voreloxin (SNS-595) hydrochloride],74% and 88.4%,79.8,20.8,36,21.3,7.31,15.6,19.9
C[C@H]1[C@H](C)CC[C@]2(C(=O)O[C@@H]3O[C@H](CO[C@@H]4O[C@H](CO)[C@@H](O[C@@H]5O[C@H](C)[C@H](O)[C@@H](O)[C@H]5O)[C@H](O)[C@H]4O)[C@@H](O)[C@H](O)[C@H]3O)CC[C@]3(C)C(=CC[C@@H]4[C@@]5(C)C[C@@H](O)[C@H](O)[C@@](C)(CO)[C@@H]5CC[C@]43C)[C@H]12 [Asiaticoside],102% and 105%,101,103,99.2,103,103,98.7,106
O=C(Nc1cc(C(F)(F)F)cc(C(F)(F)F)c1)c1cc(Cl)ccc1O,5.29% and 8.22%,5.97,19,18.3,10.3,8.64,2.4,8.72
C[C@H]1C[C@@H]2[C@H]([C@@H](O)C[C@@]3(C)[C@H]2CC[C@]3(O)C(=O)CO)[C@@]2(C)C=CC(=O)C=C12 [Methylprednisolone],100% and 106%,103,110,103,95.8,98.8,99.8,107
CC(C)CN(C[C@@H](O)[C@H](Cc1ccccc1)NC(=O)O[C@H]1CCOC1)S(=O)(=O)c1ccc(N)cc1 [Amprenavir (Agenerase)],89.2% and 83.5%,86.4,77.8,93.5,90.2,89.8,101,99.4
N#CC(=C(/N)Sc1ccccc1N)/C(C#N)=C(\N)Sc1ccccc1N,70.5% and 77.5%,72.7,38.2,37.1,54.9,57.2,48.9,48.1
COc1ccc(-n2c(SCCCN3C(=O)c4cccc5cccc(c45)C3=O)nnc2-c2ccncc2)cc1,100% and 88.5%,88.4,101,103,102,101,95.5,100
"OC[C@H]1O[C@@H](Oc2ccc(O)cc2)[C@H](O)[C@@H](O)[C@@H]1O [Arbutin (Uva, p-Arbutin)]",104% and 97.2%,95.1,96.6,104,103,101,100,107
CC(C)c1ccc(NC(=O)Cn2cnc3c2c(=O)n(C)c(=O)n3C)cc1,88.2% and 87.9%,94.4,91,96.1,95.1,96.2,87.5,91
Cn1cc(-c2[nH]c3cc(NC(=O)[C@H](N)C4CCCCC4)cc4c3c2C=NNC4=O)cn1,2.84% and 6.35%,4.41,32.7,26.9,0.83,0.37,5.09,8.02
CN1CCN(C2=Nc3cc(Cl)ccc3Nc3ccccc32)CC1 [Clozapine (Clozaril)],85.7% and 106%,98.8,104,94.4,101,106,100,98.1
C=C1[C@@H]2CC[C@@H](C2)C1(C)C [Camphene],105% and 102%,106,102,111,95,108,98.5,97.1
Cc1cc2c(F)c(Oc3ncnn4cc(OC[C@@H](C)OC(=O)[C@H](C)N)c(C)c34)ccc2[nH]1,89.4% and 85.9%,82,93.5,104,82,87.4,78.8,81.5
O=C(Cn1cnnn1)N[C@@H]1C(=O)N2C(C(=O)O)=C(CSc3nncs3)CS[C@H]12 [Ceftezole],102% and 97.3%,103,96.3,105,105,104,103,109
CCCNC(C)C(=O)Nc1c(C)csc1C(=O)OC (stereo unspecified) [Articaine HCl],107% and 117%,114,107,106,106,107,116,99.9
CC(O)c1ccc(S(=O)(=O)NC(=O)NC2CCCCC2)cc1 (stereo unspecified) [Hydroxyhexamide],106% and 96%,107,103,99,101,104,104,106

Compound,cell viability (K562; SRSF2 genotype: SRSF2 P95H/wt),cell viability (K562; SRSF2 genotype: SRSF2 wt/wt) [%],cell viability (MARIMO; SRSF2 genotype: SRSF2 P95H/wt) [%],cell viability (MARIMO; SRSF2 genotype: SRSF2 wt/wt) [%],cell viability (MOLM14; SRSF2 genotype: SRSF2 P95H/wt) [%],cell viability (MOLM14; SRSF2 genotype: SRSF2 wt/wt) [%],cell viability (OCI-AML2; SRSF2 genotype: P95H/wt) [%],cell viability (OCI-AML2; SRSF2 genotype: wt/wt) [%]
CC(=O)OCC(=O)[C@@]1(O)CC[C@H]2[C@@H]3CCC4=CC(=O)C=C[C@]4(C)[C@H]3[C@@H](O)C[C@@]21C [Prednisolone acetate (Omnipred)],87.3% and 81.8%,84.8,86.1,84,80.5,80.3,73.3,87
Nc1[nH]c(=O)ncc1Br [5-Bromocytosine],102% and 99.4%,105,101,103,104,105,98.1,108
COc1cc(NC(=O)c2ccccn2)ccc1Cl,85.2% and 86.2%,94.1,87.1,92.4,99,95.3,88.4,80
COc1ccc(/C=C/C(=O)c2c(O)cc(OC)cc2OC)cc1 [Flavokawain A],95.5% and 92.8%,92.7,78.9,82.6,72.6,103,71.2,74.3
O=C(c1ccc(/C=C/c2n[nH]c3ccccc23)cc1)N1CCNCC1,42.2% and 62.9%,27.7,38.9,36.2,2.78,7.69,7.33,14.9
COc1ccc(CCC(=O)Nc2nc3ccc(Cl)cc3s2)cc1OC,95.4% and 97%,92,97.3,96.3,94.6,97.8,91.4,87.5
CCOC(=O)C1=C(C)NC(C)=C(C(=O)OC)C1c1cccc(Cl)c1Cl (stereo unspecified) [Felodipine (Plendil)],72.9% and 78.2%,79.9,79.2,88.8,78.4,86.3,78.9,87.1
N#CC[C@H](C1CCCC1)n1cc(-c2ncnc3[nH]ccc23)cn1 [S-Ruxolitinib],108% and 98.5%,113,101,104,75.5,89.4,83.4,77.2
O=c1cc(N2CCOCC2)oc2c(-c3ccc4c(c3)OCCO4)csc12,39.4% and 50.7%,46.9,36.4,30.9,15.7,18.2,3.38,11.7
CC(=O)Nc1cccc(-n2c(=O)n(C3CC3)c(=O)c3c(Nc4ccc(I)cc4F)n(C)c(=O)c(C)c32)c1,67.7% and 87.2%,77.8,39.6,38.5,42.3,27.1,39.8,41.6
CNC(=O)c1cc(Oc2ccc3nc(N[C@@H]4CCCC[C@H]4O)sc3c2)ccn1,87.4% and 93.2%,89.4,100,99.1,89.2,99.5,90,83.2
O=C1NC(=O)C(c2ccccc2)(c2ccccc2)N1 [Phenytoin (Lepitoin)],98.1% and 111%,99.6,107,103,100,103,105,91.6
C=CC(=O)Nc1cccc(Nc2nc(Nc3ccc(Oc4ccnc(C(=O)NC)c4)cc3)ncc2F)c1,87.5% and 95.6%,85.1,83.4,83.8,53.1,53.4,57.5,63.8
C[C@]12CCC3=C4CCC(=O)C=C4CC[C@H]3[C@@H]1CC[C@@]2(O)CC#N [Dienogest],104% and 96.7%,102,93,107,100,103,104,106
O=c1ccoc2cc(O)ccc12 [7-Hydroxy-4-chromone],102% and 95.6%,93.5,99.1,104,98.9,104,97.1,96.3
CN(C(Cc1ccc(OS(=O)(=O)c2cccc3cnccc23)cc1)C(=O)N1CCN(c2ccccc2)CC1)S(=O)(=O)c1cccc2cnccc12 (stereo unspecified),80.8% and 87.8%,83.5,74.4,72.7,79.8,74.6,75.7,76.4
O=C1[C@H]2CCCC[C@H]2C(=O)N1CCCCN1CCN(c2nsc3ccccc23)CC1 [Perospirone hydrochloride],70.2% and 74%,73.6,71.2,82.3,78.7,82.5,73.7,75.8
COc1cc2nc(N3CCN(C(=O)C4CCCO4)CC3)nc(N)c2cc1OC (stereo unspecified) [Terazosin HCl],97.7% and 96.9%,96.6,99.5,102,101,99.2,103,104
FC(F)c1nc2ccccc2n1-c1nc(N2CCOCC2)nc(N2CCOCC2)n1,71.3% and 77.2%,70,49.4,43.4,32,32.9,13.8,27.2
CC(CNC(=O)c1cccnc1)NC(=O)c1cccnc1 (stereo unspecified) [Nicaraven],100% and 95.4%,107,106,108,101,104,101,98.4
N[C@@H](Cc1cc(I)c(Oc2cc(I)c(O)c(I)c2)c(I)c1)C(=O)O [L-Thyroxine],87.7% and 96.4%,101,106,114,98.8,106,102,114
